Data reported in PubChem BioAssay AID1159580 (chemical genetic matrix, 2015).
“And” between values parts separate entries of the source, which are not always exact repeats. Equal entries are not always repeated. The campaign covered roughly 5,500 compounds. About 2,000 (36%) were called active. About 18% were inconclusive and are not listed. Rule as the data show it: active = normalized growth mostly below about 0.91 (no sharp cut-off); inconclusive = no clear call, values can overlap the other calls; inactive = mostly above about 0.92. The list shows a part of the results.

Experiment: chemical genetic growth profiling, strain panel (AID 1159580);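 also: tested at 20 µM; growth read once vehicle control cultures reached saturation at 30 °C; 1 = growth at the plate median or of vehicle wells; lower values mean less growth of the strain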
Conditions: S. cerevisiae deletion strains, growth OD

Measured: normalized growth

CCc1cccc2c3c([nH]c12)C(CC)(CC(=O)O)OCC3 (stereo not given)
inactive: locus YAL013W, strain DEP1, stronger effect = lower value 1.01 and 1.02 | locus YAL021C, strain ccr4, stronger effect = lower value 1.01 | locus YAL026C, strain drs2, stronger effect = lower value 0.983 | locus YAL030W, strain snc1, stronger effect = lower value 1 | locus YAL040C, strain CLN3, stronger effect = lower value 0.976 | locus YBL061C, strain skt5, stronger effect = lower value 0.979 | locus YBR009C, strain hhf1, stronger effect = lower value 1 | locus YBR021W, strain FUR4, stronger effect = lower value 1.01 | locus YBR023C, strain chs3, stronger effect = lower value 0.968 | locus YBR171W, strain sec66, stronger effect = lower value 0.959 | locus YBR229C, strain ROT2, stronger effect = lower value 1.01 | locus YBR231C, strain swc5, stronger effect = lower value 0.989 | locus YBR279W, strain paf1, stronger effect = lower value 0.987 | locus YCL011C, strain gbp2, stronger effect = lower value 1 | locus YCL016C, strain dcc1, stronger effect = lower value 1 | locus YCL029C, strain bik1, stronger effect = lower value 1.01 | locus YCL061C, strain MRC1 (second series), stronger effect = lower value 0.995 | locus YCL069W, strain vba3, stronger effect = lower value 0.976 | locus YCR088W, strain abp1, stronger effect = lower value 0.983 | locus YDL005C, strain med2, stronger effect = lower value 0.971 | locus YDL035C, strain GPR1, stronger effect = lower value 1 | locus YDL040C, strain nat1, stronger effect = lower value 0.976 | locus YDL074C, strain BRE1, stronger effect = lower value 1.02 | locus YDL101C, strain DUN1, stronger effect = lower value 1.02 | locus YDL134C, strain PPH21, stronger effect = lower value 1.01 | locus YDL185W, strain tfp1, stronger effect = lower value 1.01 | locus YDL192W, strain arf1, stronger effect = lower value 1.01 | locus YDR001C, strain nth1, stronger effect = lower value 0.966 | locus YDR069C, strain doa4, stronger effect = lower value 0.976 | locus YDR101C, strain arx1, stronger effect = lower value 1 | locus YDR137W, strain rgp1, stronger effect = lower value 0.964 | locus YDR150W, strain NUM1, stronger effect = lower value 1 and 0.999 | locus YDR159W, strain sac3, stronger effect = lower value 0.976 | locus YDR162C, strain NBP2, stronger effect = lower value 1.01 | locus YDR195W, strain ref2 0.896 | locus YDR297W, strain sur2, stronger effect = lower value 0.985 | locus YDR318W, strain mcm21, stronger effect = lower value 1.02 | locus YDR334W, strain swr1, stronger effect = lower value 0.951 | locus YDR335W, strain msn5, stronger effect = lower value 0.968 | locus YDR363W, strain ESC2, stronger effect = lower value 1.05 | locus YDR388W, stronger effect = lower value 1.01 | locus YDR392W, strain spt3, stronger effect = lower value 1.03 | locus YDR502C, strain sam2, stronger effect = lower value 0.986 | locus YEL003W, strain gim4, stronger effect = lower value 0.964 | locus YEL037C, strain rad23, stronger effect = lower value 0.968 | locus YEL061C, strain CIN8 (second series), stronger effect = lower value 0.965 | locus YEL061C, strain CIN8, stronger effect = lower value 1 | locus YER002W, strain NOP16, stronger effect = lower value 0.979 | locus YER015W, strain faa2, stronger effect = lower value 0.973 | locus YER016W, strain bim1, stronger effect = lower value 0.984 | locus YER110C, stronger effect = lower value 1 | locus YER111C, strain swi4, stronger effect = lower value 0.968 | locus YER155C, strain BEM2 (second series), stronger effect = lower value 0.979 | locus YER155C, strain BEM2, stronger effect = lower value 1.01 | locus YER167W, strain BCK2, stronger effect = lower value 1.01 | locus YFR010W, strain ubp6, stronger effect = lower value 0.984 | locus YGL078C, strain dbp3, stronger effect = lower value 0.99 | locus YGL086W, strain mad1, stronger effect = lower value 1.01 | locus YGL167C, strain pmr1, stronger effect = lower value 0.957 | locus YGL173C, strain kem1, stronger effect = lower value 0.993 | locus YGL227W, strain vid30, stronger effect = lower value 0.987 | locus YGL240W, strain doc1, stronger effect = lower value 0.982 | locus YGL248W, strain PDE1, stronger effect = lower value 1.01 | locus YGL253W, strain hxk2, stronger effect = lower value 0.98 | locus YGR078C, strain PAC10, stronger effect = lower value 1.02 | locus YGR135W, strain pre9, stronger effect = lower value 1 | locus YGR229C, strain SMI1, stronger effect = lower value 0.995 | locus YGR252W, strain gcn5, stronger effect = lower value 1 | locus YHR013C, strain ard1, stronger effect = lower value 0.985 | locus YHR027C, strain rpn1, stronger effect = lower value 0.997 | locus YHR030C, strain SLT2, stronger effect = lower value 1.01 and 0.971 | locus YHR079C, strain IRE1 (second series), stronger effect = lower value 1.01 | locus YHR079C, strain IRE1, stronger effect = lower value 0.965 | locus YHR094C, strain hxt1, stronger effect = lower value 1.01 | locus YHR129C, strain ARP1, stronger effect = lower value 1.01 | locus YHR142W, strain chs7, stronger effect = lower value 0.986 | locus YHR200W, strain rpn10, stronger effect = lower value 1 | locus YIL066C, strain RNR3, stronger effect = lower value 1.01 | locus YIL073C, strain SPO22, stronger effect = lower value 1.02 | locus YIL125W, strain kgd1, stronger effect = lower value 0.992 | locus YIR030C, strain dcg1, stronger effect = lower value 0.997 | locus YJL092W, strain hpr5, stronger effect = lower value 0.982 | locus YJL095W, strain BCK1 (second series), stronger effect = lower value 0.987 | locus YJL095W, strain BCK1, stronger effect = lower value 1.05 and 0.971 | locus YJL115W, strain asf1, stronger effect = lower value 0.98 | locus YJL129C, strain trk1, stronger effect = lower value 0.934 | locus YJL134W, strain LCB3, stronger effect = lower value 1.01 | locus YJL154C, strain vps35, stronger effect = lower value 0.981 | locus YJL164C, strain tpk1, stronger effect = lower value 1.01 | locus YJL166W, strain qcr8, stronger effect = lower value 0.984 | locus YJL168C, strain set2, stronger effect = lower value 1 | locus YJL187C, strain SWE1 (second series), stronger effect = lower value 1.03 | locus YJR043C, strain POL32, stronger effect = lower value 1.01 | locus YJR066W, strain TOR1, stronger effect = lower value 0.916 | locus YJR075W, strain HOC1, stronger effect = lower value 1.02
